Experimental data as given in the supplement of paper PMC8728848.
The sample as a whole holds a higher share of the strongest signals than the screen did.

B1: PMA (Polygonatum multiflorum) (protein)
chain: LLTTTLFVFISSTRSLASTNVLYSDVGNAILNAKESLIYGDYRLDMQSDCNLVLYNKAAPYWASGTRWSWGGNCHLNLQSNGELVMYAYLGRTRIAIWRSGIISATGSYALVLKYDGALHVHGPSLWSTNATGPTTPTTASWSIDSTLWSGDVATIGPTIANGDYKLELLDTCNLTLSNTKTGQVLWYTNTTDWVHDCYVNIEGNGELKIKYLGGATLWSNKVGAGYTNNYVLGLRPDGKLDTYNAPIWSPTIGPGVHVAPAVYNASSNAVAAEGNGEKIAMVTGRAKNST
B2: Ficolin A (Rattus norvegicus), Q9WTS8 (protein)
chain: MWWPMLWAFPVLLCLCSSQALGQESGACPDVKIVGLGAQDKVAVIQSCPSFPGPPGPKGEPGSPAGRGERGLQGSPGKMGPPGSKGEPGTMGPPGVKGEKGERGTASPLGQKELGDALCRRGPRSCKDLLTRGIFLTGWYTIYLPDCRPLTVLCDMDVDGGGWTVFQRRVDGSINFYRDWDSYKRGFGNLGTEFWLGNDYLHLLTANGNQELRVDLREFQGQTSFAKYSSFQVSGEQEKYKLTLGQFLEGTAGDSLTKHNNMAFSTHDQDNDTNGGKNCAALFHGAWWYHDCHQSNLNGRYLPGSHESYADGINWLSGRGHRYSYKVAEMKIRAS

Experiments:
Assay in all cases: glycan array binding signal (z-score within array); higher = stronger binding
Settings in all cases: glycan notation: IUPAC condensed, linker removed
[1] = biological target: Fuc(a1-2)[GalNAc(a1-3)]Gal(b1-4)Glc
In short: (§1)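 Glycan array data came from 3228 arrays in the Consortium for Functional Glycomics database, and only arrays with an available protein sequence were kept. Glycan names were put into IUPAC-condensed notation, and columns mapping to the same glycan were averaged. The binding signal is a within-array Z-score, averaged across arrays of one protein sequence run at different concentrations or buffers and across linkers. A negative Z-score can be read as non-binding.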

[2] = biological target: Fuc(a1-2)[GalNAc(a1-3)]Gal(b1-4)[Fuc(a1-3)]GlcNAc
In short: as §1

Gal(a1-4)Gal(b1-4)Glc = biological target: Gal(a1-4)Gal(b1-4)Glc
In short: as §1

Gal(b1-3)Gal = biological target: Gal(b1-3)Gal
In short: as §1

Gal(b1-4)GlcNAc = biological target: Gal(b1-4)GlcNAc
In short: as §1

[3] = biological target: Gal(b1-4)GlcNAc(b1-2)Man(a1-3)[Gal(b1-4)GlcNAc(b1-2)Man(a1-6)]Man(b1-4)GlcNAc(b1-4)GlcNAc
In short: as §1

GalNAc(a1-3)Gal = biological target: GalNAc(a1-3)Gal
In short: as §1

GalNAc(b1-4)GlcNAc = biological target: GalNAc(b1-4)GlcNAc
In short: as §1

[4] = biological target: GlcNAc(b1-2)Man(a1-3)[GlcNAc(b1-2)Man(a1-6)]Man(b1-4)GlcNAc(b1-4)GlcNAc
In short: as §1

GlcNAc(b1-3)Gal = biological target: GlcNAc(b1-3)Gal
In short: as §1

[5] = biological target: GlcNAc(b1-6)Gal(b1-4)GlcNAc
In short: as §1

[6] = biological target: Man(a1-2)Man(a1-2)Man(a1-6)[Man(a1-3)]Man
In short: as §1

[7] = biological target: Man(a1-2)Man(a1-3)[Man(a1-2)Man(a1-6)]Man
In short: as §1

[8] = biological target: Man(a1-3)[Man(a1-6)]Man(a1-6)[Man(a1-3)]Man(b1-4)GlcNAc(b1-4)GlcNAc
In short: as §1

[9] = biological target: Neu5Ac(a2-3)Gal(b1-3)[Neu5Ac(a2-3)Gal(b1-4)]GlcNAc
In short: as §1

Neu5Ac(a2-3)Gal(b1-4)Glc = biological target: Neu5Ac(a2-3)Gal(b1-4)Glc
In short: as §1

Neu5Ac(a2-6)Gal(b1-4)Glc = biological target: Neu5Ac(a2-6)Gal(b1-4)Glc
In short: as §1

[10] = biological target: Neu5Ac(a2-8)Neu5Ac(a2-8)Neu5Ac(a2-8)Neu5Ac(a2-3)[GalNAc(b1-4)]Gal(b1-4)Glc
In short: as §1

[11] = biological target: Fuc(a1-2)[GalNAc(a1-3)]Gal(b1-4)GlcNAc
In short: as §1

Gal(a1-3)Gal(b1-4)Glc = biological target: Gal(a1-3)Gal(b1-4)Glc
In short: as §1

[12] = biological target: Gal(a1-3)Gal(b1-4)[Fuc(a1-3)]GlcNAc
In short: as §1

[13] = biological target: Gal(b1-3)[Fuc(a1-4)]GlcNAc
In short: as §1

Gal(b1-4)Glc6S = biological target: Gal(b1-4)Glc6S
In short: as §1

Glc(b1-4)Glc = biological target: Glc(b1-4)Glc
In short: as §1

[14] = biological target: GlcNAc(a1-6)Gal(b1-4)GlcNAc
In short: as §1

GlcNAc(b1-3)Gal(b1-4)Glc = biological target: GlcNAc(b1-3)Gal(b1-4)Glc
In short: as §1

[15] = biological target: GlcNAc(b1-3)Gal(b1-4)GlcNAc
In short: as §1

[16] = biological target: Man(a1-2)Man(a1-3)[Man(a1-2)Man(a1-6)]Man(a1-6)[Man(a1-2)Man(a1-2)Man(a1-3)]Man
In short: as §1

[17] = biological target: Neu5Ac(a2-3)Gal(b1-3)[Fuc(a1-4)]GlcNAc(b1-3)Gal(b1-4)[Fuc(a1-3)]GlcNAc
In short: as §1

[18] = biological target: Neu5Ac(a2-3)Gal(b1-3)[Neu5Ac(a2-6)]GalNAc
In short: as §1

[19] = biological target: Neu5Ac(a2-3)Gal(b1-4)GlcNAc(b1-2)Man(a1-3)[Neu5Ac(a2-6)Gal(b1-4)GlcNAc(b1-2)Man(a1-6)]Man(b1-4)GlcNAc(b1-4)GlcNAc
In short: as §1

[20] = biological target: Neu5Ac(a2-3)Gal(b1-4)GlcNAc(b1-3)Gal(b1-3)GlcNAc
In short: as §1

[21] = biological target: Neu5Ac(a2-3)[GalNAc(b1-4)]Gal(b1-4)Glc
In short: as §1

Neu5Ac(a2-6)Gal = biological target: Neu5Ac(a2-6)Gal
In short: as §1

Neu5Ac(a2-8)Neu5Ac = biological target: Neu5Ac(a2-8)Neu5Ac
In short: as §1

[22] = biological target: Neu5Ac(a2-8)Neu5Ac(a2-8)Neu5Ac(a2-3)[GalNAc(b1-4)]Gal(b1-4)Glc
In short: as §1

[23] = biological target: Neu5Ac(b2-6)Gal(b1-4)GlcNAc
In short: as §1

Row | Binder | glycan array binding signal (z-score) [1] | glycan array binding signal (z-score) [2] | glycan array binding signal (z-score) (Gal(a1-4)Gal(b1-4)Glc) | glycan array binding signal (z-score) (Gal(b1-3)Gal) | glycan array binding signal (z-score) (Gal(b1-4)GlcNAc) | glycan array binding signal (z-score) [3] | glycan array binding signal (z-score) (GalNAc(a1-3)Gal) | glycan array binding signal (z-score) (GalNAc(b1-4)GlcNAc) | glycan array binding signal (z-score) [4] | glycan array binding signal (z-score) (GlcNAc(b1-3)Gal) | glycan array binding signal (z-score) [5] | glycan array binding signal (z-score) [6] | glycan array binding signal (z-score) [7] | glycan array binding signal (z-score) [8] | glycan array binding signal (z-score) [9] | glycan array binding signal (z-score) (Neu5Ac(a2-3)Gal(b1-4)Glc) | glycan array binding signal (z-score) (Neu5Ac(a2-6)Gal(b1-4)Glc) | glycan array binding signal (z-score) [10] | glycan array binding signal (z-score) [11] | glycan array binding signal (z-score) (Gal(a1-3)Gal(b1-4)Glc) | glycan array binding signal (z-score) [12] | glycan array binding signal (z-score) [13] | glycan array binding signal (z-score) (Gal(b1-4)Glc6S) | glycan array binding signal (z-score) (Glc(b1-4)Glc) | glycan array binding signal (z-score) [14] | glycan array binding signal (z-score) (GlcNAc(b1-3)Gal(b1-4)Glc) | glycan array binding signal (z-score) [15] | glycan array binding signal (z-score) [16] | glycan array binding signal (z-score) [17] | glycan array binding signal (z-score) [18] | glycan array binding signal (z-score) [19] | glycan array binding signal (z-score) [20] | glycan array binding signal (z-score) [21] | glycan array binding signal (z-score) (Neu5Ac(a2-6)Gal) | glycan array binding signal (z-score) (Neu5Ac(a2-8)Neu5Ac) | glycan array binding signal (z-score) [22] | glycan array binding signal (z-score) [23]
1 | B1 | -0.249 | -0.236 | -0.244 | -0.195 | -0.068 | 7.37 | -0.253 | -0.246 | 5.03 | -0.263 | -0.255 | 5.65 | 4.98 | 2.16 | -0.191 | -0.233 | -0.255 | -0.245 | – | – | – | – | – | – | – | – | – | – | – | – | – | – | – | – | – | – | –
2 | B2 | – | – | – | – | – | – | – | – | -0.048 | – | – | – | – | – | – | – | – | – | -0.02 | -0.071 | -0.105 | -0.069 | -0.092 | -0.11 | 17.3 | -0.056 | -0.094 | -0.092 | -0.064 | 0.325 | -0.027 | -0.098 | 0.265 | -0.042 | 0.58 | -0.047 | 1.16
